FMDV inh: High Throughput Screening for Foot and Mouth Disease Virus Antivirals | 1.2% of 410,000 active | Potency, µM (top dose mostly 57.9 µM), for inactives: at the highest dose activity change, negative = inhibition, actives largely listed as inhibitors | AID 1159524, 2015 | FMDV antiviral cell-based qHTS; calls by dose curve; tested in HEK293T cells; also: read-out not given here; potency is read from the fitted curve at half-maximal effect; nearly all actives have a fitted effect of over 45% in size
Vaccinia Venus: qHTS for Stage-Specific Inhibitors of Vaccinia Orthopoxvirus: Venus Reporter Primary qHTS | 0.46% of 330,000 active | Potency, µM (doses to about 36.5 µM), inactives show top-dose activity change, negative = inhibition, most hits filed as inhibitors | Vaccinia virus Venus reporter expression, fluorescence | AID 720580, 2013; calls by dose curve; tested in A549 cells; also: potency is read from the fitted curve at half-maximal effect; nearly all actives have a fitted effect of over 30% in size
HCMV antiviral: qHTS Assay for inhibitors of the human cytomegalovirus (HCMV). 4.5% of 410,000 active. HFF cells, HCMV-luciferase reporter, 72 h; active compounds read low. AID 1259415, 2018. activity change, negative = inhibition, % at 57.5 µM; in the data active = activity change below about -60%; inconclusive = no clear call, values can overlap the other calls; inactive = above about -39%
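After 16 h attachment at 37C, HFF cells received test compound and HCMV-luciferase (1 PFU/cell); reporter luminescence read 72 h later, data normalized against buffer-only and known inhibitor Salinomycin.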
HCV inh: qHTS Assay for Inhibitors of Hepatitis C Virus (HCV) | Huh7.5.1 HCVcc-Cre infection, luciferase reporter, 44 h | Potency, µM (titrated, usually from 41.8 µM), for inactives: top-dose activity change, negative = inhibition, most hits filed as inhibitors | 3.4% of 340,000 active; active = well fitted inhibition curve with a large enough effect; inconclusive = small, poorly fitted or top-dose-only effect, or another doubt; inactive = no such curve, though single readings can be large or run the other way; also: potency is read from the fitted curve at half-maximal effect
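Reporter virus HCVcc-Cre (~0.5 moi) infects cells exposed to compound; seeding density 1,000 cells/well with 4 h settling beforehand. Luminescence, 15 sec read, taken 44 h post-infection following a 15 min RT substrate incubation.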
Vaccinia mCherry: qHTS for Stage-Specific Inhibitors of Vaccinia Orthopoxvirus: mCherry Reporter Primary qHTS. Vaccinia virus mCherry reporter infection, fluorescence. Potency, µM (top dose mostly 36.5 µM), without a hit: at the highest dose activity change, negative = inhibition, hits mostly inhibitors. 0.63% of 310,000 active. AID 720579, 2013; calls by dose curve; tested in A549 cells; also: potency is read from the fitted curve at half-maximal effect; nearly all actives have a fitted effect of over 35% in size
* hit, by the source's call; i = inactive; ? = inconclusive; . = no result given; [ ] = remark or other dose. Sampled rows, rich in hits. Any-hit rate of the full collection: about 7.3%. % is scaled to controls: 0 for no effect and ±100 for the full control effect.

SMILES | FMDV inh | Vaccinia Venus | HCMV antiviral | HCV inh | Vaccinia mCherry
COc1ccccc1/C=C1\C=Cc2ccccc21 | . | -6.1% | . | . | 18.7%
Cc1ccc(-c2nc(NCc3cccnc3)c3ccccc3n2)cc1 | 19.0% | -21.0% | -19.8 | ? | -28.2%
CCOc1ccccc1-n1c(CN2CCN(C(=O)c3ccco3)CC2)nc2ccccc2c1=O | -29.9% | . | -105.4* | 1.2% | .
COc1cccc(CNS(=O)(=O)c2cc3[nH]c(=O)c(=O)[nH]c3cc2C)c1 | -1.6% | -1.1% | 11.9 | . | -9.4%
Cc1c(C(=O)OCCOc2ccccc2)[nH]c2c1C(=O)CCC2 | -62.7% | -24.7% | -78.8* | 12.6µM* | -15.1%
O=C1C2ON(c3ccccc3)C(c3ccncc3)C2C(=O)N1c1ccc(N2CCOCC2)cc1 (configuration not stated) | -1.9% | -6.1% | -74.9* | ? | -21.3%
O=[N+]([O-])c1ccc(NN=Cc2ccccc2O)nc1 | 65.1% | ? | -97.6* | ? | ?
Cc1cc(C)nc(Sc2nc(Nc3ccccc3)nc(Sc3nc(C)cc(C)n3)n2)n1 | -10.8% | ? | -72.4* | ? | ?
CCc1nn(C(C)C(=O)NCc2cccc(Cl)c2)c(=O)c2cc3occc3n12 (configuration not stated) | -10.2% | . | 0.0 | 8.91µM* | .
Cc1cc(C(=O)N/N=C/c2c(C)[nH]c3ccccc23)n[nH]1 | 0.9% | 2.0%[7.34 µM] | 37.0 | 6.0% | -14.3%[7.34 µM]
Cc1cc2cc(CN(Cc3cccs3)C(=S)NCc3ccco3)c(=O)[nH]c2cc1C | -28.8% | -19.2% | -0.7 | 11.2µM* | -28.0%
COc1ccc(OC)c(C(C[N+](=O)[O-])c2c(C)cc3ccccn23)c1 (configuration not stated) | 22.4µM* | -4.9% | 48.3 | ? | -20.5%
CC(C)(C)c1ccc(C(=O)N2CCN(CCNC(=O)C(=O)NCc3ccc(Cl)cc3)CC2)cc1 | -28.0% | ? | . | 11.2µM* | -16.7%
Cc1nc2ccc(NC(=O)c3ccc(Cl)c(S(=O)(=O)N(C)c4ccccc4)c3)cc2s1 | 8.91µM* | ? | -101.5* | ? | ?
Cc1ccc(NC(=O)Nc2cnccn2)cc1 | 24.8% | ? | 50.3 | -7.4% | ?
CN1CCN(CCCNC(=O)c2cc3c(-c4ccc(Cl)cc4)nn(C)c3s2)CC1 | -17.2% | 0.5% | 8.4 | ? | 13.2%
Cn1ccc2c(/C=C/c3ccc(F)cc3)cc3c(c21)C1CCC3O1 (configuration not stated) | -14.9% | -11.1% | -15.9 | . | 9.9%
CC(C)(C)OC(=O)NCc1ccc(CNC(=O)c2nc[nH]c2C(=O)N2CCN(C(=O)OC(C)(C)C)CC2)cc1 | 20µM* | -22.5% | -28.1 | ? | i
Cc1cc(C)cc(-n2ccn(CC(=O)Nc3ccccc3F)c(=O)c2=O)c1 | -9.4% | -15.9% | -29.5 | . | -8.5%
CC(=O)N1CCN(c2nc(-c3ccco3)c3c(c2C#N)CC(C)(C)SC3)CC1 | ? | -7.2% | -0.9 | 12.6µM* | -13.7%
CNC(=O)c1nnsc1S(=O)(=O)c1ccc(Cl)cc1 | ? | ? | -93.7* | ? | ?
CC1(C)Cc2nc3oc4c(N(CCO)Cc5ccccc5)ncnc4c3cc2CO1 | 31.6µM* | . | ? | ? | .
COc1cc(/C=C(\C#N)c2nc3ccccc3[nH]2)c([N+](=O)[O-])cc1OCc1ccccc1 | -24.3% | -12.2% | ? | 7.08µM* | .
CCCC/C(C)=C/[C@@H](NP(=O)(c1ccccc1)c1ccccc1)c1ccccc1 | -11.3% | ? | -23.5 | 2.82µM* | -11.1%
CC(=O)N1C(=O)C(=C2C=C(C)OC(C)=C2)c2ccccc21 | 13.3% | . | 103.1 | 10µM* | .
SMILES | FMDV inh | Vaccinia Venus | HCMV antiviral | HCV inh | Vaccinia mCherry
CC(C)(C)OC(=O)N1CCC[C@@H]1CO | ? | -12.5% | . | 5.7% | -1.8%
CN1CCc2c(sc3c2c(=O)n(-c2ccc(Cl)cc2)c2nncn32)C1 | -8.9% | . | 21.6 | 8.9% | .
COC(=O)c1cc2n(n1)CCN(Cc1ccccc1F)C2=O | 5.3% | -12.1% | -9.8 | -13.3% | -16.1%
COc1ccc(N2C3=C(C(=O)CC(C)(C)C3)C(c3ccccc3OC)C3=C2CC(C)(C)CC3=O)cc1 | -4.3% | -20.0% | -65.4* | -17.6% | -19.5%
Cc1ccc(NS(=O)(=O)c2ccc(-n3cccn3)cc2)cc1Cl | 33.6% | -8.7% | -33.1 | . | ?
O=C(NC1CCCC1)c1ccccc1OCc1ccccc1 | ? | -11.7% | ? | 7.94µM* | -13.5%
Cc1nn(C(=O)c2ccc(Cl)cc2)c(C)c1Sc1ccc(Cl)cc1 | ? | -4.3% | -2.0 | . | -16.3%
COC(=O)CSc1nc2c(c(-c3ccc(C)o3)c1C#N)CCCC2 | -27.7% | . | -6.7 | 5.62µM* | .
COc1ccc(C(=O)c2coc(-c3ccccc3C(=O)O)c2C(=O)O)cc1 | 0.0% | -1.5% | 50.3 | 4.2% | i
CC1(C(=O)NS(=O)(=O)C2CC2)CCCN(C(=O)c2ccccc2)C1 (configuration not stated) | -11.6% | -10.5% | 19.6 | . | i
COc1ccc(CCNC(=O)c2ccc3c(c2)N(Cc2ccc(C)cc2)CCS3)cc1OC | ? | -13.0% | -32.2 | 8.91µM* | -16.3%
CCc1c(C(=O)NC2CCCc3ccccc32)[nH]c(C)c1C(C)=O (configuration not stated) | 21.6% | . | -83.4* | 5.1% | .
Brc1cc2[nH]cnc2c2ccccc12 | 5.5% | . | 21.0 | 10µM* | .
COc1ccc(F)cc1S(=O)(=O)NCC(c1ccco1)S(=O)(=O)c1cccs1 (configuration not stated) | 79.9% | -12.0% | -62.9* | . | -10.9%
CCOc1ccc(OCCSc2nc3ccccc3[nH]2)cc1 | . | -27.7% | -75.8* | ? | -6.3%
COc1ccc(Cn2c(C(=O)O)c(CNCc3ccccc3F)c3ccc(OC)cc32)cc1 | 16.1% | -7.2% | -76.2* | . | -11.3%
O=C(CSc1ccc(-c2cccs2)nn1)Nc1cccc(F)c1 | -23.8% | -23.0% | -29.1 | . | -27.2%
Cc1cccc(NC(=O)N2CC=C(c3c[nH]c4ccccc34)CC2)c1C | -3.6% | -4.2% | 0.0 | . | -16.3%
O=C(Cn1cccn1)N1CCOc2c(cc(-c3ncc(C(F)(F)F)cc3Cl)cc2OCC2CCCO2)C1 (configuration not stated) | -16.2% | -13.8% | . | . | i
Cc1cc2cc(CN(CCN(C)C)C(=S)NCc3ccco3)c(=O)[nH]c2cc1C | -22.3% | -27.2% | ? | -22.6% | i
CCCCCCCCCC1NC(C(=O)O)Cc2c1[nH]c1ccccc21 (configuration not stated) | -19.3% | -15.8% | -14.6 | . | -14.7%
CCn1c(C(=O)Nc2ccccc2C(=O)OC)cc2sc(Cl)cc21 | -26.9% | -7.0% | 10.9 | . | -13.0%
COc1ccc(NC(=O)N(C2CCCCC2)C2CCN(C(C)C)CC2)c(OC)c1 | -5.7% | -3.1% | -9.0 | 3.55µM* | -15.9%
O=Cc1ccc(B(O)O)cc1 | . | -11.5% | . | . | -4.5%
COc1cc(=O)n2c(c1C(=O)N(C)Cc1cscn1)CCN(Cc1ccc3c(c1)OCCO3)CC2 | -12.3% | 0.0% | . | . | -16.7%
Cc1ccc([N+](=O)[O-])cc1N=Nc1c(-c2ccc([N+](=O)[O-])cc2)[nH]n(C(N)=S)c1=O | 2.51µM* | . | . | 7.94µM* | .
